Data published in PubChem BioAssay AID1159580 (chemical genetic matrix, 2015).
Values joined by “and” are separate entries in the source; they are usually repeats but may differ in a detail not shown here. Equal values may be shown once. Out of some 5,500 compounds screened, about 2,000 (36%) were called active. Roughly 18% stayed inconclusive and do not appear here. Rule as the data show it: active = normalized growth mostly below about 0.91 (no sharp cut-off); inconclusive = no clear call, values can overlap the other calls; inactive = mostly above about 0.92. This is one part of the list.

Experiment: chemical genetic growth profiling, strain panel (AID 1159580);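 also: tested at 20 µM; growth read once vehicle control cultures reached saturation at 30 °C; 1 = growth at the plate median or of vehicle wells; lower values mean less growth of the strain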
Conditions: S. cerevisiae deletion strains, growth OD

Measured: normalized growth

CC(=O)O[C@H]1CC[C@@]2(C)C(CC[C@]3(C)C2CC=C2C4CC(C)(C)CC[C@]4(C)CC[C@]23C)C1(C)C (stereo partly drawn)
inactive: locus YAL013W, strain DEP1, hits give low values 1.02 | locus YAL021C, strain ccr4, hits give low values 0.919 | locus YAL026C, strain drs2, hits give low values 1.01 | locus YAL030W, strain snc1, hits give low values 0.979 | locus YBL061C, strain skt5, hits give low values 0.996 | locus YBR009C, strain hhf1, hits give low values 0.973 | locus YBR021W, strain FUR4, hits give low values 1.01 | locus YBR023C, strain chs3, hits give low values 0.982 | locus YBR171W, strain sec66, hits give low values 0.99 | locus YBR229C, strain ROT2, hits give low values 1 | locus YBR231C, strain swc5, hits give low values 1.01 | locus YBR279W, strain paf1, hits give low values 0.999 | locus YCL011C, strain gbp2, hits give low values 0.962 | locus YCL016C, strain dcc1, hits give low values 0.964 | locus YCL029C, strain bik1, hits give low values 1 | locus YCL061C, strain MRC1, hits give low values 0.99 | locus YCL069W, strain vba3, hits give low values 0.978 | locus YCR088W, strain abp1, hits give low values 0.991 | locus YDL005C, strain med2, hits give low values 0.988 | locus YDL035C, strain GPR1, hits give low values 1.03 | locus YDL040C, strain nat1, hits give low values 0.989 | locus YDL074C, strain BRE1, hits give low values 1.06 | locus YDL101C, strain DUN1, hits give low values 1.02 | locus YDL185W, strain tfp1, hits give low values 1.02 | locus YDL192W, strain arf1, hits give low values 1 | locus YDR001C, strain nth1, hits give low values 0.968 | locus YDR069C, strain doa4, hits give low values 0.971 | locus YDR101C, strain arx1, hits give low values 0.997 | locus YDR137W, strain rgp1, hits give low values 0.973 | locus YDR150W, strain NUM1, hits give low values 1.01 | locus YDR159W, strain sac3, hits give low values 0.998 | locus YDR162C, strain NBP2, hits give low values 1.03 | locus YDR195W, strain ref2 0.953 | locus YDR297W, strain sur2, hits give low values 1 | locus YDR318W, strain mcm21, hits give low values 1.01 | locus YDR334W, strain swr1, hits give low values 0.98 | locus YDR335W, strain msn5, hits give low values 0.989 | locus YDR388W, hits give low values 1.02 | locus YDR392W, strain spt3, hits give low values 0.889 | locus YDR502C, strain sam2, hits give low values 1.02 | locus YEL003W, strain gim4, hits give low values 1.02 | locus YEL037C, strain rad23, hits give low values 0.978 | locus YEL061C, strain CIN8 (second series), hits give low values 0.978 | locus YER015W, strain faa2, hits give low values 0.981 | locus YER016W, strain bim1, hits give low values 0.992 | locus YER110C, hits give low values 1.01 | locus YER111C, strain swi4, hits give low values 0.99 | locus YER155C, strain BEM2 (second series), hits give low values 1.02 | locus YER155C, strain BEM2, hits give low values 1.01 | locus YER167W, strain BCK2, hits give low values 1 | locus YFR010W, strain ubp6, hits give low values 0.992 | locus YGL078C, strain dbp3, hits give low values 1.06 | locus YGL086W, strain mad1, hits give low values 1.01 | locus YGL167C, strain pmr1, hits give low values 0.975 | locus YGL173C, strain kem1, hits give low values 1 | locus YGL227W, strain vid30, hits give low values 0.987 | locus YGL240W, strain doc1, hits give low values 1.01 | locus YGL248W, strain PDE1, hits give low values 1.02 | locus YGL253W, strain hxk2, hits give low values 1.02 | locus YGR078C, strain PAC10, hits give low values 1.03 | locus YGR135W, strain pre9, hits give low values 1.04 | locus YGR252W, strain gcn5, hits give low values 1.08 | locus YHR013C, strain ard1, hits give low values 0.943 | locus YHR027C, strain rpn1, hits give low values 0.983 | locus YHR030C, strain SLT2, hits give low values 1.01 and 1.03 | locus YHR079C, strain IRE1 (second series), hits give low values 1.01 | locus YHR079C, strain IRE1, hits give low values 1.03 | locus YHR094C, strain hxt1, hits give low values 1.02 | locus YHR129C, strain ARP1, hits give low values 1.01 | locus YHR142W, strain chs7, hits give low values 0.959 | locus YHR200W, strain rpn10, hits give low values 1.02 | locus YIL066C, strain RNR3, hits give low values 1.01 | locus YIL073C, strain SPO22, hits give low values 1.04 | locus YIL125W, strain kgd1, hits give low values 1.01 | locus YIR030C, strain dcg1, hits give low values 1.04 | locus YJL092W, strain hpr5, hits give low values 0.975 | locus YJL095W, strain BCK1 (second series), hits give low values 0.986 | locus YJL095W, strain BCK1, hits give low values 1.04 and 1.02 | locus YJL115W, strain asf1, hits give low values 0.968 | locus YJL129C, strain trk1, hits give low values 0.993 | locus YJL134W, strain LCB3, hits give low values 1.01 | locus YJL154C, strain vps35, hits give low values 0.975 | locus YJL164C, strain tpk1, hits give low values 0.949 | locus YJL166W, strain qcr8, hits give low values 0.999 | locus YJL168C, strain set2, hits give low values 1.02 | locus YJL187C, strain SWE1 (second series), hits give low values 1.03 | locus YJL187C, strain SWE1, hits give low values 0.986 | locus YJR043C, strain POL32, hits give low values 1.01 | locus YJR066W, strain TOR1, hits give low values 0.976 | locus YKL009W, strain mrt4, hits give low values 1 | locus YKL068W, hits give low values 1.02 | locus YKL085W, strain MDH1 (second series), hits give low values 1.01 | locus YKL085W, strain MDH1, hits give low values 1.01 | locus YKL160W, strain elf1, hits give low values 0.963 | locus YKL190W, strain CNB1, hits give low values 1.01 | locus YKR001C, strain vps1, hits give low values 0.997 | locus YKR026C, strain gcn3, hits give low values 0.991 | locus YKR091W, strain srl3, hits give low values 0.986 | locus YLL001W, strain dnm1, hits give low values 0.978 | locus YLL026W, hits give low values 0.978 | locus YLL041C, strain sdh2, hits give low values 0.976 | locus YLR027C, strain aat2, hits give low values 0.989 | locus YLR039C, strain RIC1, hits give low values 0.999 | locus YLR058C, strain SHM2, hits give low values 1.02 | locus YLR102C, strain apc9, hits give low values 1 | locus YLR113W, strain HOG1, hits give low values 1 | locus YLR221C, strain rsa3, hits give low values 1.03 | locus YLR258W, strain gsy2, hits give low values 0.962 | locus YLR262C, strain YPT6 (second series), hits give low values 0.976 | locus YLR262C, strain YPT6, hits give low values 1.01 | locus YLR268W, strain sec22, hits give low values 1.02 | locus YLR320W, strain mms22, hits give low values 1.05 | locus YLR342W, strain FKS1, hits give low values 0.991 | locus YLR357W, strain rsc2, hits give low values 0.973 | locus YLR370C, strain arc18, hits give low values 0.967 | locus YLR371W, strain rom2, hits give low values 1.02 | locus YLR384C, strain iki3, hits give low values 1 | locus YLR418C, strain cdc73, hits give low values 1.05 | locus YML016C, strain PPZ1, hits give low values 0.996 | locus YML032C, strain rad52, hits give low values 1 | locus YML120C, strain ndi1, hits give low values 0.96 | locus YML124C, strain tub3, hits give low values 1.01 | locus YMR058W, strain fet3, hits give low values 0.996 | locus YMR078C, strain ctf18, hits give low values 1.03 | locus YMR125W, strain sto1, hits give low values 0.948 | locus YMR129W, hits give low values 0.988 | locus YMR205C, strain PFK2, hits give low values 0.959 | locus YMR223W, strain ubp8, hits give low values 1.02 | locus YMR231W, strain pep5, hits give low values 0.994 | locus YMR263W, strain SAP30, hits give low values 1.03 | locus YMR307W, strain GAS1, hits give low values 1.11 | locus YNL067W, strain RPL9B, hits give low values 1.04 | locus YNL071W, strain lat1, hits give low values 0.982 | locus YNL153C, strain GIM3, hits give low values 1.03 | locus YNL183C, strain NPR1, hits give low values 0.964 | locus YNL209W, strain ssb2, hits give low values 0.984 | locus YNL233W, strain BNI4, hits give low values 1.02 | locus YNL248C, strain rpa49, hits give low values 0.918 | locus YNL250W, strain rad50, hits give low values 1.02 | locus YNL271C, strain bni1, hits give low values 1.03 | locus YNL298W, strain CLA4, hits give low values 1.03 | locus YNL307C, strain MCK1, hits give low values 1.02 | locus YNL322C, strain KRE1 (second series), hits give low values 0.982 | locus YNR049C, strain mso1, hits give low values 0.966 | locus YNR052C, strain pop2, hits give low values 1.02 | locus YOL012C, strain htz1 1.53 | locus YOL147C, strain pex11, hits give low values 1.01 | locus YOR001W, strain rrp6, hits give low values 1.01 | locus YOR061W, strain CKA2, hits give low values 1.02 | locus YOR069W, strain VPS5, hits give low values 1.01 | locus YOR070C, strain gyp1, hits give low values 1.02 | locus YOR080W, strain dia2, hits give low values 1 | locus YOR083W, strain WHI5, hits give low values 0.957 | locus YOR106W, strain vam3, hits give low values 0.929 | locus YOR136W, strain idh2, hits give low values 1.01 | locus YOR144C, strain elg1, hits give low values 1.01 | locus YOR184W, strain ser1, hits give low values 1.01 | locus YOR231W, strain MKK1, hits give low values 1 | locus YOR265W, strain rbl2, hits give low values 0.998 | locus YOR270C, strain vph1, hits give low values 1.03 | locus YOR290C, strain snf2, hits give low values 0.906 | locus YOR316C, strain cot1, hits give low values 1.01 | locus YPL051W, strain arl3, hits give low values 1.01 | locus YPL078C, strain atp4, hits give low values 0.945 | locus YPL106C, strain sse1, hits give low values 0.94 | locus YPL240C, strain hsp82, hits give low values 0.995 | locus YPL241C, strain CIN2, hits give low values 1.01 | locus YPL256C, strain CLN2, hits give low values 1.06 | locus YPR119W, strain clb2, hits give low values 1.02 | locus YPR141C, strain kar3, hits give low values 1.02 | locus YPR163C, strain tif3, hits give low values 1.02 | locus YPR167C, strain met16, hits give low values 1.02 | strain wtn01, hits give low values 1.02
